SW480 rereplic = inducers of DNA re-replication in SW480 colon cancer cells; SW480 DNA re-replication, Hoechst DNA content imaging, 48 h; Potency, µM (doses to about 46.1 µM), usual class: activators; 1.8% of 340,000 active; AID 624297; also: nearly all actives have a fitted effect of over 55% in size
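SW480 cells exposed to compounds for 48 hr at 37 C, 5% CO2, then Hoechst-stained 40 min. Nuclear DNA content imaged by fluorescence scanning (405 nm excitation, 500-530 nm emission); re-replication scored as increased high-intensity nuclei.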
ELG1 repair inh = inhibitors of ELG1-dependent DNA repair in HEK293T cells; AID 504467; 2.3% of 330,000 active; HEK293T ELG1-luciferase reporter, luminescence, 16 h; DNA damage induced by 5-fluorouridine; Potency, µM (doses to about 46.1 µM), actives largely listed as inhibitors; also: nearly all actives have a fitted effect of over 55% in size
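DMSO vehicle served as the neutral condition. Each well held 2,000 cells given 5-fluorouridine plus compound; after 16 hr at 37 °C/5% CO2, ONE-Glo was added and luciferase measured 30 min later.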
MCF10A rereplic = induces DNA re-replication in MCF 10a normal breast cells; MCF 10A DNA re-replication, Hoechst nuclear intensity, 48 h; 2.9% of 350,000 active; Potency, µM (series often up to 46.1 µM), most hits filed as activators; AID 624296; also: nearly all actives have a fitted effect of over 50% in size
KB-V1 MDR tox = KB-V1 MDR subline cytotoxicity; 3.4% of 400,000 active; Potency, µM (highest dose often 46.1 µM), hits mostly cytotoxic; KB-V1 MDR cells viability, CellTiter-Glo, 72 h; AID 1347076; also: nearly all actives have a fitted effect of over 60% in size
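Cells of the MDR subline KB-V1 are plated, dosed with compound at multiple concentrations, and incubated 72 h at 37 degrees C; CellTiter-Glo is then added and luminescence read after 10 min.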
KB-3-1 cytotox = kills parental KB-3-1 adenocarcinoma cells; KB-3-1 viability, CellTiter-Glo ATP luminescence, 72 h; Potency, µM (series often up to 46.1 µM), most hits filed as cytotoxic; 1.4% of 400,000 active; also: nearly all actives have a fitted effect of over 60% in size
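KB-3-1 cells, DMEM (no phenol red) + 10% FBS; compound by pin transfer, 72 h, 37 °C. Readout: CellTiter-Glo luminescence after 10 min. Data normalized, curve-fitted.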
Large screens that a line does not name were inactive; ! = not active in a repeat. Sampled rows, rich in hits. Any-hit rate of the full collection: about 8.2%. Calls follow the shape of the dose curve; as a rule, active = well fitted curve in the direction sought with a large enough effect; inconclusive = small, poorly fitted or top-dose-only effect, or another doubt; inactive = no such curve, though single readings can be large; an effect the other way counts as inactive or inconclusive.

C=Cc1ccc(Cn2c(C)c(C(=O)NCc3ccccc3C(F)(F)F)sc2=O)cc1	KB-V1 MDR tox inconclusive (no result: SW480 rereplic, ELG1 repair inh, MCF10A rereplic)
CC(=O)N1CCc2c(sc3c2c(=O)n(CCc2ccccc2)c(=O)n3Cc2ccc(Cl)cc2)C1	KB-V1 MDR tox inconclusive, KB-3-1 cytotox 20.6µM (no result: SW480 rereplic, ELG1 repair inh, MCF10A rereplic)
Cn1ncc2c(Nc3ccc(Cl)c(Cl)c3)ncnc21	ELG1 repair inh inconclusive
COc1ccc(CCNCC(O)Cn2c3ccccc3c3ccccc32)cc1OC (stereo not drawn)	MCF10A rereplic 9.2µM, KB-V1 MDR tox inconclusive, KB-3-1 cytotox inconclusive
CC(=O)Oc1c(C)c2c3c(c1OC(C)=O)[C@@H](C)CC[C@@H]3[C@@H](C)C[C@H]2C=C(C)C	MCF10A rereplic 25.9µM, KB-V1 MDR tox inconclusive
COc1cccc(NC(=O)CN2C(=O)NC(Cc3c[nH]c4ccccc34)C2=O)c1 (stereo not drawn)	ELG1 repair inh inconclusive
O=C(N/N=C\c1ccc(O)c([N+](=O)[O-])c1)c1ccccc1-n1cccc1	KB-V1 MDR tox 16µM
COc1ccccc1CNC(=O)c1ccc(-c2nc(CN3CCc4ccccc43)c(C)o2)cc1	KB-V1 MDR tox 10µM, KB-3-1 cytotox inconclusive (no result: SW480 rereplic, ELG1 repair inh, MCF10A rereplic)
COc1ccc(-c2noc(N3CCC(C(=O)N4CCN(c5ccccn5)CC4)CC3)n2)cc1	ELG1 repair inh inconclusive, KB-V1 MDR tox 5.8µM
Cc1cc(C)cc(C(=O)C[n+]2cccc(Br)c2)c1	none (no result: SW480 rereplic, ELG1 repair inh, MCF10A rereplic)
Cc1c(N=Nc2c(-c3ccc([N+](=O)[O-])cc3)[nH]n(C(N)=S)c2=O)cccc1[N+](=O)[O-]	SW480 rereplic inconclusive, ELG1 repair inh 2.06µM, MCF10A rereplic inconclusive, KB-V1 MDR tox 16.4µM, KB-3-1 cytotox 20.6µM
O=[N+]([O-])c1ccc(N/N=C/c2sc(N3CCOCC3)nc2-c2ccccc2)c(S(=O)(=O)Nc2ccc(Cl)cc2)c1	SW480 rereplic 10.3µM, ELG1 repair inh inconclusive, MCF10A rereplic inconclusive, KB-3-1 cytotox 2.31µM
CCOC(=O)C1=C(c2ccccc2)NC(SCC(=O)Nc2ccc(C)cc2)=C(C#N)C1c1ccco1 (stereo not drawn)	SW480 rereplic inconclusive, KB-V1 MDR tox inconclusive (no result: ELG1 repair inh)
CCOc1ccc(N(C(=O)c2snc(C(N)=O)c2N)C(CC)C(=O)NC2CCCC2)cc1 (stereo not drawn)	SW480 rereplic 23µM
CC1=NN(C(N)=S)C(=O)C1N=Nc1ccc(Cl)cc1 (stereo not drawn)	SW480 rereplic 18µM, ELG1 repair inh inconclusive, KB-V1 MDR tox inconclusive, KB-3-1 cytotox inconclusive
COc1ccc(CCn2c(=S)[nH]c3cc(C(=O)NCc4ccco4)ccc3c2=O)cc1OC	MCF10A rereplic inconclusive, KB-3-1 cytotox 16.4µM
Cc1ccc(C)c(CSc2nc3ccncc3n2CC(=O)Nc2ccc(N(C)C)cc2)c1	none (no result: SW480 rereplic, ELG1 repair inh, MCF10A rereplic)
CCOC(=O)N1CCC(n2c(SCC(=O)OCc3ccccc3)nc3ccsc3c2=O)CC1	ELG1 repair inh 23µM
Cc1cc(Br)ccc1OCCCCN1CCC(C)CC1	SW480 rereplic inconclusive, MCF10A rereplic 7.3µM, KB-V1 MDR tox inconclusive
NC(=O)c1sc2nc(-c3ccccc3)c3c(c2c1N)CCCC3	SW480 rereplic 15µM, MCF10A rereplic 21µM
CCNC(=O)CC1C(=O)N(C)C(=S)N1NC(=O)c1ccc(Cl)cc1 (stereo not drawn)	none
COc1ccc(CN2CCN(C(=O)c3ccc(-c4ccccc4)cc3)CC2)c(OC)c1OC	none
N#C/C(=C\c1cccc(F)c1)c1nc(-c2cc3ccccc3oc2=O)cs1	KB-V1 MDR tox inconclusive (no result: SW480 rereplic, ELG1 repair inh, MCF10A rereplic)
Cc1c(C(=O)OCC2CCCO2)[nH]c2c1C(=O)CC(c1ccc(N(C)C)cc1)C2 (stereo not drawn)	ELG1 repair inh inconclusive, KB-V1 MDR tox 21µM, KB-3-1 cytotox inconclusive
Cc1cc(C)cc(NC(=O)NCc2noc3ccccc23)c1	none (no result: SW480 rereplic, ELG1 repair inh, MCF10A rereplic)
CCn1c(Cc2ccc(OC)cc2)nnc1SCC(=O)Nc1cccc(C(=O)OC)c1	ELG1 repair inh inconclusive, KB-V1 MDR tox 5.2µM
O=C1NC(=Nc2ccc(Cl)cc2)SC1Cc1cc(Cl)ccc1Cl (stereo not drawn)	ELG1 repair inh inconclusive, MCF10A rereplic inconclusive, KB-V1 MDR tox 15µM
COC(=O)c1scc(-c2ccccc2)c1S(=O)(=O)Nc1cccc(C)c1C	KB-V1 MDR tox inconclusive (no result: SW480 rereplic, ELG1 repair inh, MCF10A rereplic)
Cc1ccc2cc(C(c3nnnn3C3CCCC3)N(Cc3ccccc3)Cc3ccco3)c(=O)[nH]c2c1 (stereo not drawn)	SW480 rereplic inconclusive, KB-V1 MDR tox inconclusive
COc1ccc(C(=O)Nc2ccccc2-c2ccccc2)cc1Cl	none
CCCCn1c(NC(=S)Nc2ccccc2)nc2ccccc21	SW480 rereplic 16µM, ELG1 repair inh inconclusive, MCF10A rereplic inconclusive, KB-V1 MDR tox inconclusive, KB-3-1 cytotox inconclusive
Cc1cc(C)n(-c2nc3ccccc3c(=O)n2OCC#N)n1	SW480 rereplic 16µM, ELG1 repair inh inconclusive, MCF10A rereplic inconclusive, KB-V1 MDR tox inconclusive, KB-3-1 cytotox inconclusive
CCCN(CCC)CC(O)Cn1cc(/C=C/C(=O)c2ccc(Br)cc2)c2ccccc21 (stereo not drawn)	none (no result: SW480 rereplic, ELG1 repair inh, MCF10A rereplic)
CN1CCN(c2cc3c(c4c2[nH]c2ccccc24)C(=O)CC(C)(C)C3)CC1	SW480 rereplic inconclusive, MCF10A rereplic 21µM, KB-3-1 cytotox inconclusive
Cn1c(SCc2ccc(F)cc2)nnc1-c1cccs1	ELG1 repair inh inconclusive, KB-V1 MDR tox 16µM
CC1(C)CC(=O)C2=C(C1)OC(N)=C(C#N)C2C1CC=CCC1 (stereo not drawn)	KB-V1 MDR tox 16µM
CN(C)c1cccc(-c2cc(Nc3ccc(C(C)(C)C)cc3)ncn2)c1	none (no result: SW480 rereplic, ELG1 repair inh, MCF10A rereplic)
COc1ccc(S(=O)(=O)Nc2ccc3c(c2)C(=O)N([C@H](C)CO)C[C@H](C)[C@@H](CN(C)S(=O)(=O)c2ccc(OC)cc2)O3)cc1	none (no result: ELG1 repair inh)
CN(C)c1ccc(CC2CCc3ccccc32)cc1 (stereo not drawn)	none (no result: SW480 rereplic, ELG1 repair inh, MCF10A rereplic)
CN(C)CCCNC(=O)c1cc(Br)ccc1O	SW480 rereplic inconclusive
C/C=C(/C(=C/C)c1ccc(O)cc1)c1ccc(O)cc1	SW480 rereplic inconclusive, MCF10A rereplic 4.6µM!, KB-V1 MDR tox inconclusive
CN(Cc1ccc2c(c1)OCCO2)C(=O)CN1C(=O)NC2(CCCCC2)C1=O	none
Nc1cc(=O)[nH]c(SCCSc2ccccc2)n1	KB-V1 MDR tox 7.3µM, KB-3-1 cytotox inconclusive
Cc1ccc(O/C=C2/Nn3c(nnc3-c3cc(-c4ccccc4)n[nH]3)S2)cc1	none (no result: SW480 rereplic, ELG1 repair inh, MCF10A rereplic)
Cc1cc(NC(=O)CSCC(=O)Nc2ccccc2Oc2ccccc2)no1	KB-V1 MDR tox 10.3µM, KB-3-1 cytotox inconclusive
Cc1cc(N/N=C/c2ccccc2O)c2ccccc2n1	SW480 rereplic inconclusive, MCF10A rereplic 11.6µM, KB-V1 MDR tox inconclusive, KB-3-1 cytotox 13µM
Cc1nn(C)c2c1c(-c1ccccc1)cc(=O)n2CC(=O)NC(C)C	none (no result: SW480 rereplic, ELG1 repair inh, MCF10A rereplic)
COC(=O)C[C@H]1c2ccccc2S(=O)(=O)N1c1ccc(N(C)C)cc1	KB-V1 MDR tox inconclusive (no result: SW480 rereplic, ELG1 repair inh, MCF10A rereplic)
O=C(C[C@H]1C[C@@H]2c3cc(NC(=O)c4cccnc4)ccc3O[C@@H]2[C@H](CO)O1)NCc1ccncc1	none (no result: SW480 rereplic, ELG1 repair inh, MCF10A rereplic)
